From PubChem BioAssay
Only some compounds are listed: those with a hit (about 21% of all), similar ones and a draw of the others.
Pf growth 96h = P. falciparum growth inhibition at 96 hour, primary screen for plastid delayed-death inhibitors. P. falciparum luciferase reporter growth, 96 h. Potency, µM (highest dose often 28.7 µM), for the others: at the top dose activity change, negative = inhibition, hits mostly inhibitors. hit rate 6.9% among 320,000. AID 504834; active = well fitted inhibition curve with a large enough effect; inconclusive = small, poorly fitted or top-dose-only effect, or another doubt; inactive = no such curve, though single readings can be large or run the other way; also: potency is read from the fitted curve at half-maximal effect; % is scaled to controls: 0 for no effect and ±100 for the full control effect
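Erythrocytes infected with luciferase-expressing P. falciparum were dispensed at 2% hematocrit and 0.05% parasitemia (final), then incubated with compounds 96 hours at 37 C in 5% CO2. Luminescence after detection reagent addition reported growth.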
Pf growth 48h = P. falciparum growth inhibition at 48 hours (one generation) | P. falciparum luciferase growth in erythrocytes, 48 h | Potency, µM (titrated, usually from 28.7 µM), for the others: at the highest dose activity change, negative = inhibition, most hits filed as inhibitors | hit rate 5.9% among 310,000 | AID 504832; active = well fitted inhibition curve with a large enough effect; inconclusive = small, poorly fitted or top-dose-only effect, or another doubt; inactive = no such curve, though single readings can be large or run the other way; also: potency is read from the fitted curve at half-maximal effect; % is scaled to controls: 0 for no effect and ±100 for the full control effect
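Growth was read as firefly luciferase luminescence after a 48 h, 37 C, 5% CO2 exposure of compounds to reporter-bearing P. falciparum cultures (0.1% parasitemia, 2% hematocrit final) in Albumax-supplemented RPMI 1640.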
Shiga toxin inh = blocks Shiga toxin action in Vero cells; hit rate 9.2% among 290,000; inhibition, % at 38.7 µM; Vero cells, Shiga toxin protein synthesis inhibition reporter; in the data active = inhibition mostly above about 28%, no sharp cut-off; inactive = mostly below about 43%; also: 0% is about no effect
SARS PLpro yeast = SARS-CoV PLP inhibition in yeast | hit rate 0.19% among 330,000 | S. cerevisiae expressing SARS-CoV PLpro, growth rescue | Potency, µM (series often up to 32.9 µM), for the others: top-dose activity, positive = growth rescue, actives largely listed as activators; also: potency is read from the fitted curve at half-maximal effect; 0% is about no effect; nearly all actives have a fitted effect of over 55% in size
NS1 function inh = inhibitors of influenza NS1 protein function; Potency, µM (highest dose often 46.1 µM), for inactives: at the top dose activity, positive = more growth; hit rate 0.4% among 270,000; AID 2326; also: potency is read from the fitted curve at half-maximal effect; actives are rising curves; nearly all actives have a fitted effect of over 50% in size
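S. cerevisiae expressing influenza A NS1, grown in glucose, washed, then diluted 1:100 into pH 6.0 -URA galactose medium with 23 nl compound. Growth recovery read as OD600; NS1-free strain serves as control.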
CHX counter = affects cycloheximide protein synthesis inhibition readout, counter-screen. max response, %. cell reporter, cycloheximide protein synthesis inhibition counterscreen. hit rate 12% among 300,000; in the data active = max response mostly above about 13%, no sharp cut-off; inactive = mostly below about 14%; also: read at 38.3 µM for the half of the compounds with a filed dose; 0% is about no effect
The depositor's hits bear a star; i = inactive; ? = inconclusive; / = not tested or not shown. Unless noted, calls follow the shape of the full dose curve.

SMILES	Pf growth 96h	Pf growth 48h	Shiga toxin inh	SARS PLpro yeast	NS1 function inh	CHX counter
O=[N+]([O-])c1cccc(-c2nnc(-c3ccc4c(c3)OCO4)o2)c1	156.9%	216.2%	111.0*	-2.8%	-3.6%	64.5*
Cc1cc(=O)[nH]c(SCC(=O)Nc2ccc(Br)cc2)c1C#N	14.7µM*	/	5.3	1.8%	-0.7%	1.3
CC(=O)N1CCc2cc(S(=O)(=O)CCC(=O)N3CCN(c4ccccn4)CC3)ccc21	-24.2%	?	-4.6	12.7%	-0.9%	3.4
CC1=CC(=NOC(=O)/C=C/c2ccccc2)C=C(C)C1=O	-45.5%	?	22.8	-2.2%	-17.4%	12.6*
CC(C)Oc1ccccc1/C=N/NC(=O)c1ccccc1Cl	7.1%	7.8%	14.8	3.9%	-4.2%	12.0*
Cc1c(CCC(=O)NCCCn2ccnc2)c(=O)oc2cc3occ(C(C)(C)C)c3cc12	?	?	-6.5	0.3%	3.6%	-5.0
O=C(c1cc(-c2ccc(Cl)cc2Cl)on1)N1CCCC1	?	50.9%	89.3*	-4.3%	-31.1%	23.4*
Cn1c(-c2ccc3c(c2)OCO3)cnc1NCc1cccc(O)c1	?	-3.8%	43.8*	-0.1%	3.9%	25.4*
CC(C)c1ccc(N(CC(=O)NCC2CCCO2)C(=O)Cn2nnc(-c3cccs3)n2)cc1 (stereo not given)	317.0%	?	-13.7	0.3%	2.3%	2.9
O=C(N/N=C/c1ccc(-c2ccccc2)o1)c1ccccc1O	?	?	40.4*	-1.8%	1.7%	16.0
NNC(=O)CCSc1ccccc1	/	/	/	/	-0.3%	/
COc1ccc(C(=O)/C(=C/c2cccs2)c2nc3ccccc3o2)cc1	?	/	92.7*	21.0%	-3.2%	43.0*
Cn1c(=O)c2ccccc2n(Cc2ccccc2Cl)c1=O	-22.1%	?	-6.9	1.6%	9.6%	5.0
O=C(NCCc1ccccc1)c1ccc2c(c1)OCCO2	-3.5%	-29.5%	-37.2	-0.9%	-24.3%	-2.8
COc1ccc(CCN(C)CCCC(C#N)(c2cc(OC)c(OC)c(OC)c2)C(C)C)cc1OC (stereo not given)	5.22µM*	11.7µM*	20.3	0.4%	2.2%	7.6
Cc1cc(Cl)c(S(=O)(=O)NC2CCCC2)cc1OCC(=O)NC1CCCCC1	?	/	-7.2	4.0%	1.0%	-4.7
COC(=O)c1cc(CNC(=O)CCCSc2ccccc2)ccc1OC	71.5%	0.6%	20.7	16.0%	1.0%	22.8*
CC(=NCc1ccco1)c1c(O)n(-c2ccccc2)c(=O)[nH]c1=O	?	-0.2%	58.1	-2.2%	28.8%	-0.6
Cc1occc1-c1nnc(SCC(=O)N2CCN(c3ccccc3F)CC2)n1C	3.7µM*	-13.6%	-12.3	14.8%	0.5%	-4.6
COc1cccc(OC)c1C(=O)Nc1ccc2c(c1)Cc1ccccc1-2	-1.4%	8.3%	10.2	-2.0%	-15.0%	9.9
COc1ccc2cc(CCNC(=O)c3c(-c4ccccc4Cl)noc3C)c(=O)[nH]c2c1	?	-25.6%	-4.5	3.4%	-11.0%	10.8
O=C1N=C(N2CCOCC2)S/C1=C/c1cccs1	11.7µM*	-25.7%	19.5	1.6%	-10.0%	25.0*
COc1ccccc1N(CC(=O)NC(C)C)S(=O)(=O)c1cccs1	?	-7.6%	-1.9	-0.2%	-2.5%	4.9
O=C(OCn1ncc(Br)c(Br)c1=O)c1ccccc1Cl	/	-11.3%	-23.6	-29.4%	-217.3%	12.5
CCSc1nnc(NC(=O)c2cccs2)s1	107.3%	99.5%	100.8*	-2.0%	-190.0%	35.0*
SMILES	Pf growth 96h	Pf growth 48h	Shiga toxin inh	SARS PLpro yeast	NS1 function inh	CHX counter
CCN1C(=NCc2cc(OC)c(OC)c(OC)c2)N[C@@H](c2cccc(C(F)(F)F)c2)C(C(=O)OC)=C1C	2.62µM*	?	-12.0	2.9%	25.6%	1.3
CCN(CC)C(=O)CSc1nnc(-c2ccco2)o1	217.6%	133.3%	46.6*	30.9%	5.8%	23.1*
Cc1occc1C(=O)N1CCN(C(c2ccccc2)c2ccccc2)CC1	-1.9%	1.31µM*	7.3	-29.9%	-11.0%	5.0
CN1C(=O)C2(c3ccccc31)N(C)CC(c1ccccc1)C21SC(=S)N(Cc2ccco2)C1=O (stereo not given)	14.7µM*	1.31µM*	-7.9	-17.5%	2.6%	0.7
Cc1ccc(S(=O)(=O)NCc2ccccc2)cc1C(=O)NCCc1ccc(S(N)(=O)=O)cc1	4.5%	-28.7%	/	-1.3%	/	/
COc1cc(/C=N/NC(=O)COc2cc(C)cc(C)c2)ccc1OS(=O)(=O)c1ccc(C)cc1	0.0%	16.1%	-8.5	11.7%	?	4.6
CCO[C@@H]1OC(C(=O)N2CCN(Cc3ccc4c(c3)OCO4)CC2)=C[C@H](C2CC2)[C@H]1CCCO	3.29µM*	?	5.1	-0.3%	-2.0%	0.8
CCOc1ccc2nc(NC(=O)c3cnccn3)sc2c1	11.7%	183.0%	62.2*	8.8%	-8.4%	32.3*
COc1ccc(OC)c(CN2CCN(C(=O)c3cc(S(=O)(=O)Nc4ccccc4OC)ccc3C)CC2)c1	3.29µM*	?	-11.1	0.2%	-21.6%	-2.0
NCCCC[C@H](NC(=O)CNC(=O)[C@@H]1CCCN1C(=O)[C@H](Cc1ccc(O)cc1)NC(=O)CN)C(=O)N[C@@H](Cc1ccccc1)C(=O)O	/	/	-7.3	/	/	-6.5
O=C(Nc1ccc(N2CCOCC2)cc1)c1ccc(Cl)c(S(=O)(=O)N2CCCC2)c1	?	?	/	-1.5%	/	/
CC(NC(=O)Nc1ccccc1)C(c1cccs1)N1CCN(C)CC1 (stereo not given)	-2.8%	-2.6%	1.0	2.5%	-0.5%	-1.4
N#Cc1cccc(NC(=O)CN2C(=O)NC3(CCCCCC3)C2=O)c1	?	-10.4%	/	-2.0%	/	/
Cn1c(=N)n(CC(=O)c2cccs2)c2ccccc21	i	200.0%	149.5*	2.8%	6.7%	55.9*
O=C(N/N=C/c1ccc(-c2ccc([N+](=O)[O-])cc2)o1)C(O)c1ccccc1 (stereo not given)	-5.4%	-2.1%	13.2	6.8%	-21.7%	0.3
COc1ccc(OC)c(NC(=O)Nc2ccc(Cl)cc2)c1	?	/	31.0	-16.3%	-158.7%	10.1
Cc1ccc(C(=O)n2c(-c3ccccc3)cnc2SCC(=O)Nc2ccccc2)cc1	252.6%	71.3%	-2.9	12.0%	-1.2%	15.1*
Cc1ccc(-c2nc(C#N)c(NCC3CCCO3)o2)cc1 (stereo not given)	53.3%	49.6%	81.9*	-2.1%	-14.5%	24.6*
Cc1cc(Cl)ccc1OCC(=O)N1CCCCC1	0.9%	70.7%	63.8*	-3.5%	-15.3%	46.5*
O=C(CCSc1ccccc1)NC1CCCCCC1	14.4%	28.7%	98.0*	-1.9%	-2.6%	33.1*
CCOC(=O)c1c(-c2ccsc2)csc1N	-3.8%	2.94µM*	13.3	-1.3%	-12.4%	4.5
O=C(CCCOc1ccc(Cl)cc1)N1CCCCCC1	66.1%	44.9%	77.4*	-22.8%	-21.1%	39.0*
CCc1ccc(/C(C)=N/NS(=O)(=O)c2ccc(OC)cc2)s1	32.9%	30.0%	-9.3	-1.7%	-12.1%	-2.1
